From PubChem BioAssay (EPA / NIEHS)
Active and inactive are the calls of the source. The calls were made as follows: active = hit-call score of the fitted dose curve at least 0.9, where 1 is the maximum; inactive = score below 0.9.

Read-out: Monocyte Chemoattractant Protein-1 (MCP1), CCL2 (gene 6347)
Experiment: BSK_CASM3C_MCP1: BioMAP Diversity Plus: CASM3C Assay for Monocyte Chemoattractant Protein-1 (MCP1) Biomarker Activity (AID 2283046);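 also: MCP-1 level quantified by ELISA 24 h after dosing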
Conditions: primary human coronary artery smooth muscle cells; actives raise or lower the signal

Row | Structure (SMILES) | outcome | AC50
1 | CCC(C)(CC)c1cc(NC(=O)c2c(OC)cccc2OC)on1 | inactive | 
2 | Nn1cnnc1 | inactive | 
3 | CCCCCCCCOC(=O)c1ccccc1C(=O)OCCCCCCCC | inactive | 
4 | Clc1ccc(Cl)cc1 | inactive | 
5 | Cc1ccccc1O | inactive | 
6 | Cc1cc(-c2ccc(N)c(C)c2)ccc1N | inactive | 
7 | CC#Cc1cc(C)nc(Nc2ccccc2)n1 | inactive | 
8 | CO/C=C(/C(=O)OC)c1ccccc1COc1cccc(C(F)(F)F)n1 | inactive | 
9 | ClC1=C(Cl)[C@]2(Cl)[C@@H]3[C@@H](Cl)[C@H]4O[C@H]4[C@@H]3C1(Cl)C2(Cl)Cl | inactive | 
10 | C=CC(=O)NCNC(=O)C=C | inactive | 
11 | CCCCCCCCCc1ccc(O)cc1 |  | 31.8 µM (active)
12 | N#Cc1ccc(N(CC(N)=O)CC(F)(F)F)cc1C(F)(F)F |  | 0.335 µM (active)
13 | CCC(C)(c1ccc(O)cc1)c1ccc(O)cc1 | inactive | 
14 | O=C(N[C@H]1CN2CCC1CC2)c1cc2ccoc2cn1 | inactive | 
15 | ClC1=C(Cl)[C@]2(Cl)[C@@H]3[C@@H]4C[C@@H]([C@H]5O[C@@H]45)[C@@H]3[C@@]1(Cl)C2(Cl)Cl | inactive | 
16 | O=C(NC(=O)c1cc(F)c(F)cc1Cl)Nc1cc(F)ccc1N1CCC(C(=O)O)CC1 | inactive | 
17 | O=S(=O)(O)C(F)(F)C(F)(F)C(F)(F)C(F)(F)C(F)(F)C(F)(F)F | inactive | 

Row | Structure (SMILES) | outcome | AC50
18 | C1CC2OC2CC1C1CO1 (stereo not given) | inactive | 
19 | ClC1=C(Cl)[C@]2(Cl)[C@@H]3[C@H]4C[C@H]([C@@H]5O[C@H]45)[C@@H]3[C@@]1(Cl)C2(Cl)Cl | inactive | 
20 | C[C@]12CCC(=O)C=C1CC[C@@H]1[C@@H]2CC[C@]2(C)C(=O)CC[C@@H]12 | inactive | 
21 | CCC(C)c1cc([N+](=O)[O-])cc([N+](=O)[O-])c1O (stereo not given) | inactive | 
22 | CCC(=O)O[C@H]1CC[C@H]2[C@@H]3CCC4=CC(=O)CC[C@]4(C)[C@H]3CC[C@]12C | inactive | 
23 | Clc1ccc(C(Cl)(Cl)Cl)cc1 | inactive | 
24 | Oc1ccc(Cl)cc1Cl | inactive | 
25 | C[C@]12CCC(=O)C=C1CC[C@@H]1[C@@H]2CC[C@@]2(C)[C@H]1CC[C@]2(C)O | inactive | 
26 | CC(C)C(=O)OCC(C)(C)C(OC(=O)C(C)C)C(C)C (stereo not given) | inactive | 
27 | O=NN(c1ccccc1)c1ccccc1 | inactive | 
28 | Oc1ccc(C(c2ccc(O)cc2)(C(F)(F)F)C(F)(F)F)cc1 | inactive | 
29 | CCCCCCOC(=O)c1ccccc1C(=O)OCCCCCC | inactive | 
30 | Sc1ccccc1 | inactive | 
31 | Clc1ccc(C(c2ccccc2Cl)C(Cl)(Cl)Cl)cc1 (stereo not given) |  | 23.7 µM (active)
32 | c1cc2ccc3cccc4ccc(c1)c2c34 | inactive | 
33 | CCCN(CCC)N=O | inactive | 

Read-out: not listed separately
Experiment: BSK_CASM3C_Proliferation: Cell Proliferation Assessment in the BioMAP Diversity Plus: CASM3C Assay (AID 2283047);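 also: sulforhodamine B total protein stain as relative cell number at 560 nm; sub-confluent cells exposed 48 h before staining; fitted both ways against DMSO so gain or loss of cell number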
Conditions: primary human coronary artery smooth muscle cells

Row | Structure (SMILES) | outcome | AC50
34 | CCC(C)(CC)c1cc(NC(=O)c2c(OC)cccc2OC)on1 | inactive | 
35 | Nn1cnnc1 | inactive | 
36 | CCCCCCCCOC(=O)c1ccccc1C(=O)OCCCCCCCC | inactive | 
37 | Clc1ccc(Cl)cc1 | inactive | 
38 | Cc1ccccc1O | inactive | 
39 | Cc1cc(-c2ccc(N)c(C)c2)ccc1N | inactive | 
40 | CC#Cc1cc(C)nc(Nc2ccccc2)n1 | inactive | 
41 | CO/C=C(/C(=O)OC)c1ccccc1COc1cccc(C(F)(F)F)n1 |  | 5.66 µM (active)
42 | ClC1=C(Cl)[C@]2(Cl)[C@@H]3[C@@H](Cl)[C@H]4O[C@H]4[C@@H]3C1(Cl)C2(Cl)Cl |  | 12.3 µM (active)
43 | C=CC(=O)NCNC(=O)C=C | inactive | 
44 | CCCCCCCCCc1ccc(O)cc1 |  | 16 µM (active)
45 | N#Cc1ccc(N(CC(N)=O)CC(F)(F)F)cc1C(F)(F)F | inactive | 
46 | CCC(C)(c1ccc(O)cc1)c1ccc(O)cc1 |  | 25.5 µM (active)
47 | O=C(N[C@H]1CN2CCC1CC2)c1cc2ccoc2cn1 | inactive | 
48 | O=C(NC(=O)c1cc(F)c(F)cc1Cl)Nc1cc(F)ccc1N1CCC(C(=O)O)CC1 | inactive | 
49 | O=S(=O)(O)C(F)(F)C(F)(F)C(F)(F)C(F)(F)C(F)(F)C(F)(F)F | inactive | 

Row | Structure (SMILES) | outcome | AC50
50 | C1CC2OC2CC1C1CO1 (stereo not given) | inactive | 
51 | ClC1=C(Cl)[C@]2(Cl)[C@@H]3[C@H]4C[C@H]([C@@H]5O[C@H]45)[C@@H]3[C@@]1(Cl)C2(Cl)Cl | inactive | 
52 | C[C@]12CCC(=O)C=C1CC[C@@H]1[C@@H]2CC[C@]2(C)C(=O)CC[C@@H]12 | inactive | 
53 | CCC(C)c1cc([N+](=O)[O-])cc([N+](=O)[O-])c1O (stereo not given) |  | 33.7 µM (active)
54 | CCC(=O)O[C@H]1CC[C@H]2[C@@H]3CCC4=CC(=O)CC[C@]4(C)[C@H]3CC[C@]12C |  | 20 µM (active)
55 | Clc1ccc(C(Cl)(Cl)Cl)cc1 | inactive | 
56 | Oc1ccc(Cl)cc1Cl | inactive | 
57 | C[C@]12CCC(=O)C=C1CC[C@@H]1[C@@H]2CC[C@@]2(C)[C@H]1CC[C@]2(C)O | inactive | 
58 | CC(C)C(=O)OCC(C)(C)C(OC(=O)C(C)C)C(C)C (stereo not given) | inactive | 
59 | O=NN(c1ccccc1)c1ccccc1 | inactive | 
60 | Oc1ccc(C(c2ccc(O)cc2)(C(F)(F)F)C(F)(F)F)cc1 |  | 20 µM (active)
61 | CCCCCCOC(=O)c1ccccc1C(=O)OCCCCCC | inactive | 
62 | Sc1ccccc1 | inactive | 
63 | Clc1ccc(C(c2ccccc2Cl)C(Cl)(Cl)Cl)cc1 (stereo not given) |  | 20.1 µM (active)
64 | c1cc2ccc3cccc4ccc(c1)c2c34 | inactive | 
65 | CCCN(CCC)N=O | inactive | 
